Common to all, as to experiment: DAPPL (digital affinity profiling via proximity ligation, sequencing); 10 mM Tris-HCl pH 7.5, 50 mM NaCl, 1 mM DTT, 4% glycerol, room temperature, 30 min; GST-TFs on glutathione beads, 16-mer random dsDNA library, 0.1% formaldehyde crosslink after washing; high values mean tight binding
Holding throughout (conditions): protein: recombinant; tags: N-terminal GST; dsDNA, one strand shown

For one assay, the target named is T1, ERF (Homo sapiens, UniProt P50548 1-548).
T1 sequence: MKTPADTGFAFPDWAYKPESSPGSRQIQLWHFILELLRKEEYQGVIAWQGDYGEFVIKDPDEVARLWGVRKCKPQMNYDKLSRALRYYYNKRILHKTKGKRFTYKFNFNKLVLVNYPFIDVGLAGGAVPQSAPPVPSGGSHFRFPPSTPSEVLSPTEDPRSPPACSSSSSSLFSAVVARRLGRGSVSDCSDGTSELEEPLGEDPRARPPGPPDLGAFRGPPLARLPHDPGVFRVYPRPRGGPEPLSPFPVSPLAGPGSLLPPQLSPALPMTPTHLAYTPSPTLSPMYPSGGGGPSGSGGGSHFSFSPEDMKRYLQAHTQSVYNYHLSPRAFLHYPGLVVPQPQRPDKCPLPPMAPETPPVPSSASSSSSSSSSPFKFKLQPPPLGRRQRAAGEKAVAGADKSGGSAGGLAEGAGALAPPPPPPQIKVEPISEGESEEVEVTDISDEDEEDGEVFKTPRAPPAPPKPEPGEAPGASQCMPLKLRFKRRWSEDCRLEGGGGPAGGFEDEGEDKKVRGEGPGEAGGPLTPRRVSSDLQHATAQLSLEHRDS
In outline:
(§1)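 Sequencing on an Illumina NextSeq500 followed washing, crosslinking with 0.1% formaldehyde, proximity ligation (BsaI/T4 ligase, 1 h, 37 °C) and PCR amplification of pools that had been incubated for 30 min at room temperature with 200 nmole of a random double-stranded 16-mer DNA library in Tris/NaCl/DTT/glycerol buffer. Each pool held DNA-barcoded human transcription factors, expressed in yeast as GST fusions and captured on glutathione beads, plus a tag-only sample. Binding signal is a hexamer's read frequency for a factor divided by its frequency in the tag-only sample.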

The target in the next assay is T2, ETV3L (Homo sapiens, UniProt Q6ZN32 1-361).
T2 sequence: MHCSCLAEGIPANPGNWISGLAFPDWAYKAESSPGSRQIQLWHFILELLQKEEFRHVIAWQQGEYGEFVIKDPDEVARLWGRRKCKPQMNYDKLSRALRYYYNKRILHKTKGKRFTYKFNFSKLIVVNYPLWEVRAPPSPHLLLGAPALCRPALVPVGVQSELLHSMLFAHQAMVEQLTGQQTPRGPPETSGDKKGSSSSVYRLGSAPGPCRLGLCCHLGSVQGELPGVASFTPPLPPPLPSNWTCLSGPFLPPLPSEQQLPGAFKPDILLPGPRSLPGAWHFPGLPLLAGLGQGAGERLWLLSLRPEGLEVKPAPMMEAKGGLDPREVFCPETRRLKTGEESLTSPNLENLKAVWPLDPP
In outline:
as §1

The target in another assay is T3, ETS2 (Homo sapiens, UniProt P15036 1-469).
T3 sequence: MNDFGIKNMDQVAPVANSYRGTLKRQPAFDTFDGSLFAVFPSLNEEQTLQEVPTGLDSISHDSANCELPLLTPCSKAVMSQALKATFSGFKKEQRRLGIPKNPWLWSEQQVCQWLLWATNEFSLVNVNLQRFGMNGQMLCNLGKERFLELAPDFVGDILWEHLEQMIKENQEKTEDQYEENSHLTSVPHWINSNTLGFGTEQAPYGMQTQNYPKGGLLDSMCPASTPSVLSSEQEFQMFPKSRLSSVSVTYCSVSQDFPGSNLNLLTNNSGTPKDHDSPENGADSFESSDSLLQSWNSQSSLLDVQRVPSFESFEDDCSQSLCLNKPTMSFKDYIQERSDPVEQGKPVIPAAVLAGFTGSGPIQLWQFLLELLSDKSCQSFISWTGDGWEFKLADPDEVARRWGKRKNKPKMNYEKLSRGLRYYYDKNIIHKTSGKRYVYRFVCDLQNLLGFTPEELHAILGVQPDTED
The procedure, abridged:
as §1

The next assay deals with T4, SPDEF (Homo sapiens, UniProt O95238 1-335).
T4 sequence: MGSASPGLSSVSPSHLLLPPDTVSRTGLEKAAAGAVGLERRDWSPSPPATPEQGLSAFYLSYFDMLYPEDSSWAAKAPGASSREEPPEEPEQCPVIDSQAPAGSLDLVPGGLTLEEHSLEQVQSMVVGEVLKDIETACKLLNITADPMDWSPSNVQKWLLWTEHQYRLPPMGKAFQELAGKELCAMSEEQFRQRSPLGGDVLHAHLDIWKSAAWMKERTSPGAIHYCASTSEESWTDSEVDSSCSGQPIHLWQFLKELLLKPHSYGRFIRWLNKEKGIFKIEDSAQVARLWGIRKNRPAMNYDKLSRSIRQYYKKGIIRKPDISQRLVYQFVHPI
In outline:
as §1

A further assay has as its target T5, ETV7 (Homo sapiens, UniProt Q9Y603 1-341).
T5 sequence: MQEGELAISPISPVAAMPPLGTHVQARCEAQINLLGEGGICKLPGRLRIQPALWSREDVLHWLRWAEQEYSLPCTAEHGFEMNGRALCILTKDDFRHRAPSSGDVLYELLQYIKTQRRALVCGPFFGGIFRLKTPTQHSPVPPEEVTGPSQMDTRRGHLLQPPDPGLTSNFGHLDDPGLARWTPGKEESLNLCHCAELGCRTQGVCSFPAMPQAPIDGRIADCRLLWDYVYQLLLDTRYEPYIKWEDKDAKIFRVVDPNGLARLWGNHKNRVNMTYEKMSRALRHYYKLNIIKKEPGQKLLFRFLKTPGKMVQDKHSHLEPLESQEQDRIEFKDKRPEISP
In outline:
as §1

A further assay concerns the target T6, ELF5 (Homo sapiens, UniProt Q9UKW6-2 1-255).
T6 sequence: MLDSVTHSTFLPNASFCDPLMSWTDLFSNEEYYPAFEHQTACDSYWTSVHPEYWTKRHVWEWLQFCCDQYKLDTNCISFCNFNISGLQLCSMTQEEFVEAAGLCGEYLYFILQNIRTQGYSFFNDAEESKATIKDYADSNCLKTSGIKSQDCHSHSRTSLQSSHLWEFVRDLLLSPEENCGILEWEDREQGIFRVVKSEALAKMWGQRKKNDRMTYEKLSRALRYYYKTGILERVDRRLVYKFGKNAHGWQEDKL
The procedure, abridged: as §1

Another assay deals with T7, ETV3 (Homo sapiens, UniProt P41162-2 1-143).
T7 sequence: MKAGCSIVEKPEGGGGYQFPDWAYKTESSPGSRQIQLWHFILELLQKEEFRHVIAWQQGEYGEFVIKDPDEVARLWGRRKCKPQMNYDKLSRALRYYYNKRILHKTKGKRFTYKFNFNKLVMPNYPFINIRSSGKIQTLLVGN
The procedure, abridged:
as §1

The target of a further assay is ETV6 (Homo sapiens, UniProt P41212 1-452). In outline: as §1
Sequence of ETV6 (P41212 whole entry): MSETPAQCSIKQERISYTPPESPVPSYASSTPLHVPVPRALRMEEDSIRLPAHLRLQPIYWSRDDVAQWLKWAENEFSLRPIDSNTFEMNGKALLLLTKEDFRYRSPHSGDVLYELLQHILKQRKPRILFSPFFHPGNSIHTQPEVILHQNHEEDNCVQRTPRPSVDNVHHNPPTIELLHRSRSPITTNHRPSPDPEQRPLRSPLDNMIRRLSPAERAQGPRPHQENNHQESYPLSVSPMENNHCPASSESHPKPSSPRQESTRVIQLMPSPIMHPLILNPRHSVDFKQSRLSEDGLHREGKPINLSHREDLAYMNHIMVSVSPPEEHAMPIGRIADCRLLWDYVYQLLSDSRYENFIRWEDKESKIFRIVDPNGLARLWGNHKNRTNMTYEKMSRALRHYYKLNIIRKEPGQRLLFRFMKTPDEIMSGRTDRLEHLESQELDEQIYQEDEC

For eight sequences, binding signal results are on record in publication PMC7862700, “An all-to-all approach to the identification of sequence-specific readers for epigenetic DNA modifications on cytosine”.

Consider TCGCTC, for which the binding signal with ERF is 1.35 fold enrichment (6-mer frequency, TF over GST control); with ETV3L it was 1.37 fold enrichment (6-mer frequency, TF over GST control); in the assay with ETS2 it was 1.32 fold enrichment (6-mer frequency, TF over GST control); in the assay with SPDEF, 1.19 fold enrichment (6-mer frequency, TF over GST control); with ETV7, 1.02 fold enrichment (6-mer frequency, TF over GST control); with ELF5 it was 1.25 fold enrichment (6-mer frequency, TF over GST control). Moreover, the binding signal with ETV3 is 1.11 fold enrichment (6-mer frequency, TF over GST control); in the assay with ETV6 it was 1.28 fold enrichment (6-mer frequency, TF over GST control).

As to TCTCGT, the binding signal was 1.16 fold enrichment (6-mer frequency, TF over GST control) in the assay with ERF; 1.21 fold enrichment (6-mer frequency, TF over GST control) in the assay with ETV3L; 1.34 fold enrichment (6-mer frequency, TF over GST control) with ETS2; 1.15 fold enrichment (6-mer frequency, TF over GST control) in the assay with SPDEF; 1.2 fold enrichment (6-mer frequency, TF over GST control) with ETV7; 1.24 fold enrichment (6-mer frequency, TF over GST control) in the assay with ELF5. For the same sequence, the binding signal with ETV3 was 1.03 fold enrichment (6-mer frequency, TF over GST control); with ETV6, 1.18 fold enrichment (6-mer frequency, TF over GST control).

Turning to AATCCC, the binding signal is 1.44 fold enrichment (6-mer frequency, TF over GST control) with ERF; 1.29 fold enrichment (6-mer frequency, TF over GST control) in the assay with ETV3L; 1.25 fold enrichment (6-mer frequency, TF over GST control) with ETS2; 1.36 fold enrichment (6-mer frequency, TF over GST control) with SPDEF; 1.23 fold enrichment (6-mer frequency, TF over GST control) in the assay with ETV7; 1.4 fold enrichment (6-mer frequency, TF over GST control) with ELF5. In addition, the binding signal in the assay with ETV3 is 1.26 fold enrichment (6-mer frequency, TF over GST control); with ETV6 it was 1.42 fold enrichment (6-mer frequency, TF over GST control).

For TTTGCG, the binding signal with ERF was 1.36 fold enrichment (6-mer frequency, TF over GST control); with ETV3L, 1.16 fold enrichment (6-mer frequency, TF over GST control); in the assay with ETS2, 1.21 fold enrichment (6-mer frequency, TF over GST control); with SPDEF it was 1.2 fold enrichment (6-mer frequency, TF over GST control); with ETV7, 1.11 fold enrichment (6-mer frequency, TF over GST control); in the assay with ELF5 it was 1.16 fold enrichment (6-mer frequency, TF over GST control). The binding signal with ETV3 was 1.17 fold enrichment (6-mer frequency, TF over GST control); in the assay with ETV6, 1.29 fold enrichment (6-mer frequency, TF over GST control).

Turning to GCTGAT, the binding signal with ERF is 1.07 fold enrichment (6-mer frequency, TF over GST control); in the assay with ETV3L, 1.18 fold enrichment (6-mer frequency, TF over GST control); in the assay with ETS2, 1.12 fold enrichment (6-mer frequency, TF over GST control); with SPDEF, 1.07 fold enrichment (6-mer frequency, TF over GST control); with ETV7, 1.27 fold enrichment (6-mer frequency, TF over GST control); with ELF5 it was 1.03 fold enrichment (6-mer frequency, TF over GST control). The binding signal in the assay with ETV3 was 1.2 fold enrichment (6-mer frequency, TF over GST control).

As for CTGATA, the binding signal with ERF was 1.16 fold enrichment (6-mer frequency, TF over GST control); in the assay with ETV3L, 1.21 fold enrichment (6-mer frequency, TF over GST control); with ETS2 it was 1.17 fold enrichment (6-mer frequency, TF over GST control); with SPDEF, 1.15 fold enrichment (6-mer frequency, TF over GST control); with ETV7 it was 1.08 fold enrichment (6-mer frequency, TF over GST control); with ELF5, 1.2 fold enrichment (6-mer frequency, TF over GST control). Also, the binding signal with ETV3 was 1.26 fold enrichment (6-mer frequency, TF over GST control); with ETV6, 1.06 fold enrichment (6-mer frequency, TF over GST control).

Take CTCTTT: the binding signal with ERF was 1.39 fold enrichment (6-mer frequency, TF over GST control); in the assay with ETV3L, 1.53 fold enrichment (6-mer frequency, TF over GST control); in the assay with ETS2, 1.41 fold enrichment (6-mer frequency, TF over GST control); with SPDEF it was 1.53 fold enrichment (6-mer frequency, TF over GST control); in the assay with ETV7, 1.5 fold enrichment (6-mer frequency, TF over GST control); with ELF5, 1.42 fold enrichment (6-mer frequency, TF over GST control). The binding signal with ETV3 was 1.53 fold enrichment (6-mer frequency, TF over GST control); in the assay with ETV6, 1.4 fold enrichment (6-mer frequency, TF over GST control).

Take TACTAC: the binding signal with ERF was 1.3 fold enrichment (6-mer frequency, TF over GST control); with ETV3L, 1.41 fold enrichment (6-mer frequency, TF over GST control); in the assay with ETS2 it was 1.34 fold enrichment (6-mer frequency, TF over GST control); with SPDEF it was 1.34 fold enrichment (6-mer frequency, TF over GST control); with ETV7, 1.47 fold enrichment (6-mer frequency, TF over GST control); with ELF5, 1.36 fold enrichment (6-mer frequency, TF over GST control). Further, the binding signal with ETV3 was 1.29 fold enrichment (6-mer frequency, TF over GST control); in the assay with ETV6, 1.38 fold enrichment (6-mer frequency, TF over GST control).
